Where “and” joins values, the source holds several entries; their conditions need not be identical. Equal entries are not always repeated. Records with an inconclusive call do not appear. A call without a number means that no potency is given here. Some structures have more than one record in an assay (separate samples or runs), and their calls can disagree. Calls of active or inactive are those of the source. Unless noted, the call rests on the fitted dose curve; in most records, active means well fitted curve in the direction sought with a large enough effect in the repeat runs; inconclusive means weak or mixed curves; inactive means no such curve, though single readings can be large; an effect the other way counts as inactive or inconclusive.
Assays:
[1] = qHTS assay to identify small molecule antagonists of the androgen receptor (AR) signaling pathway using the MDA cell line in the presence of 0.5 nM R1881 - cell viability counter screen (AID 1259242); further: nearly all actives have a fitted effect of over 45% in size; further: potency means the concentration at half of the fitted maximal effect
Method in brief: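 qHTS format. MDA-kb2 (MMTV-luc, AR/GR responsive) + cpd + 0.5 nM R1881 final, 16 hr 37C/0% CO2 → CellTiter-Fluor 30 min → fluorescence intensity.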

[2] = molecular target: Androgen receptor (Homo sapiens) (UniProt P10275); assay: qHTS assay to identify small molecule antagonists of the androgen receptor (AR) signaling pathway using the MDA cell line in the presence of 0.5 nM R1881 (AID 1259243); further: nearly all actives have a fitted effect of over 50% in size; further: potency means the concentration at half of the fitted maximal effect
Method in brief: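 Antagonist mode quantitative HTS in MDA-kb2 MMTV-luciferase cells, agonist R1881 at 0.5 nM final, 16 hr exposure at 37C and 0% CO2, luminescent detection.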

[3] = molecular target: Estrogen receptor (Homo sapiens) (UniProt P03372); assay: qHTS assay to identify small molecule antagonists of the estrogen receptor alpha (ER-alpha) signaling pathway using the BG1 cell line in the presence of 0.1 nM 17-beta-estradiol (AID 1259244); further: nearly all actives have a fitted effect of over 50% in size; further: potency means the concentration at half of the fitted maximal effect
Method in brief: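 Reporter is a stably transfected luciferase under four estrogen responsive elements in VM7Luc4E2 cells expressing native full-length ER-alpha; inhibition of 0.1 nM (final) 17beta-estradiol-driven signal over 22 h is read by luminescence.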

[4] = qHTS assay to identify small molecule HDAC inhibitors (AID 1259364);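 further: wild-type HCT-116 cells with endogenous class I/II HDAC activity; top concentration of the series differs between compounds; nearly all actives have a fitted effect of over 45% in size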
Method in brief: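 Quantitative high-throughput format: overnight-seeded HCT-116 cells got compounds for 2 hr at 37C; HDAC-Glo I/II reagent added, 30 min RT, luminescence measured.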

[5] = qHTS assay to identify small molecule HDAC inhibitors - cell viability counter screen (AID 1259365); further: series mostly up to about 92 µM; nearly all actives have a fitted effect of over 50% in size
Method in brief: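 Luminescence from CellTiter-Glo, developed 30min at room temperature, reports viability of wild-type HCT-116 cells treated 2hr with compounds at 37 C and 5% CO2 after overnight plating.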

[6] = qHTS assay to identify small molecule agonists of the sonic hedgehog signaling (Shh) pathway - cell viability counter screen (AID 1259366); further: nearly all actives have a fitted effect of over 50% in size; further: potency means the concentration at half of the fitted maximal effect
Method in brief: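 Cytotoxicity counter screen run in the same wells as the Shh reporter assay. NIH/3T3 cells carrying a Gli1 response element–driven luciferase were treated with DMSO-dissolved compounds for 24hr, and live-cell protease activity was measured with CellTiter-Fluor.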

[7] = qHTS assay to identify small molecule antagonists of the sonic hedgehog signaling (Shh) pathway - cell viability counter screen (AID 1259367); further: nearly all actives have a fitted effect of over 55% in size; further: potency means the concentration at half of the fitted maximal effect
Method in brief: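 Viability was read by CellTiter-Fluor fluorescence in the same wells, reagent added 23 hr into compound treatment and incubated 1 hr at 37C. The 3T3 Gli1-Luc reporter cells (2,000/well) received conditioned medium after compound and ran 24 hr.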

[8] = qHTS assay to identify small molecule agonists of the sonic hedgehog signaling (Shh) pathway (AID 1259368; calls by dose curve;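 further: NIH/3T3-derived 3T3Gli1-Luc cells carrying a stable Gli1-driven firefly luciferase reporter; series mostly up to about 92 µM; nearly all actives have a fitted effect of over 15% in size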)
Method in brief: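 Quantitative high-throughput format using a Gli1-driven firefly luciferase reporter line derived from NIH/3T3 cells. After a 24 hr compound treatment at 37 C and 5% CO2, luminescence reported Gli1 response element activity.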

[9] = qHTS assay to identify small molecule antagonists of the sonic hedgehog signaling (Shh) pathway (AID 1259369; calls by dose curve; further: nearly all actives have a fitted effect of over 45% in size; further: potency means the concentration at half of the fitted maximal effect)
Method in brief: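 Stable Gli1-Luc reporter NIH/3T3 clone; quantitative HTS in stimulated mode with conditioned medium. Luminescence measured after 24hr compound treatment at 37 C.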

[10] = molecular target: Estrogen receptor beta (Homo sapiens) (UniProt Q92731); assay: qHTS assay to identify small molecule agonists of the estrogen receptor beta (ER-beta) signaling pathway (AID 1259377; active means well fitted activation curve with a large enough effect in the signal ratio in the repeat runs, not every such curve was filed as active; the % refers to the signal ratio)
Method in brief: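 HEK293T ER-beta-UAS-bla; 2% charcoal-stripped FBS; cells pre-incubated 6 hr, compound 16 hr, 37C/5% CO2; LiveBLAzer B/G FRET substrate 2 h RT; fluorescence intensity read.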

[11] = qHTS assay to identify small molecule agonists of the androgen receptor (AR) signaling pathway in the presence of an antagonist - cell viability counter screen (AID 1259379); further: nearly all actives have a fitted effect of over 25% in size; further: potency means the concentration at half of the fitted maximal effect;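 on activity change, negative = cytotoxicity: MDA-kb2 human breast cancer cells carrying an MMTV luciferase reporter; series mostly up to about 92 µM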
Method in brief: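 Nilutamide-containing (3.0uM final) MDA-kb2 cultures, 3,000 cells/well, were treated with compounds across 15 concentrations. After 16 hr at 37C with no CO2, cell viability was determined by CellTiter-Fluor fluorescence in the luciferase assay wells.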

[12] = molecular target: Androgen receptor (Homo sapiens) (UniProt P10275); assay: qHTS assay to identify small molecule agonists of the androgen receptor (AR) signaling pathway in the presence of an antagonist (AID 1259381; calls by dose curve; further: nearly all actives have a fitted effect of over 15% in size)
Method in brief: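 Reporter-gene luminescence from MDA-kb2 cells exposed 16hr at 37C (0% CO2) to 15-point compound titrations with 3.0uM final nilutamide as AR antagonist.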

[13] = qHTS assay to identify small molecule antagonists of the estrogen receptor beta (ER-beta) signaling pathway - cell viability counter screen (AID 1259382); further: nearly all actives have a fitted effect of over 55% in size; further: potency means the concentration at half of the fitted maximal effect;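 on activity change, negative = cytotoxicity: HEK293T cells carrying ER-beta-UAS-bla reporter stimulated with estradiol; series mostly up to about 92 µM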
Method in brief: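 Viability is scored by CellTiter-Glo luminescence (30 min, room temperature) in ER-beta-UAS-bla HEK293T wells already read for reporter fluorescence. Compound exposure lasts 16 hr at 37C alongside 1nM 17-beta-estradiol in charcoal-stripped serum medium.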

[14] = molecular target: Thyrotropin receptor (Homo sapiens) (UniProt P16473); assay: qHTS assay to identify small molecule antagonists of the thyroid stimulating hormone receptor (TSHR) signaling pathway (AID 1259385; calls by dose curve; further: nearly all actives have a fitted effect of over 20% in size)
Method in brief: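 Antagonist mode: compound-treated TSHR-expressing HEK293 cells were stimulated with 1.5 ng/mL TSH (final) in presence of Ro20-1724 for 30 min at RT. HTRF cAMP detection after 1 h; each compound tested at 15 concentrations, triplicate.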

[15] = qHTS assay to identify small molecule agonists of the estrogen receptor alpha (ER-alpha) signaling pathway in the presence of an antagonist - cell viability counter screen (AID 1259386);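 further: series mostly up to about 92 µM; cells exposed to compounds for 22 h at 37 °C before the viability read; nearly all actives have a fitted effect of over 30% in size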
Method in brief: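 In this counter screen, compound effects on VM7Luc4E2 viability were tested in the presence of the antagonist ICI-182,780 at 10.0nM final. Compounds were dosed at 15 concentrations, exposure lasted 22hr, and the CellTiter-Fluor signal was read.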

[16] = qHTS assay to identify small molecule agonists of the estrogen receptor beta (ER-beta) signaling pathway - cell viability counter screen (AID 1259380); further: nearly all actives have a fitted effect of over 30% in size; further: potency means the concentration at half of the fitted maximal effect
Method in brief: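 Steps: plate ER-beta-UAS-bla HEK293T cells, rest 6 hr; add compounds in DMSO; incubate 16 hr at 37C, 5% CO2; add FRET substrate 2 hr; add CellTiter-Glo, wait 30 min at room temperature; read luminescence.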

[17] = qHTS assay to identify small molecule agonists or antagonists of the thyroid stimulating hormone receptor (TSHR) signaling pathway - wild type cell line counter screen (AID 1259384; calls by dose curve)
Method in brief: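 Counter screen in untransfected Hek293: compounds (15-point titration, triplicate) plus phosphodiesterase inhibitor Ro20-1724 added after 18 h plating; 30 min RT. Intracellular cAMP via competitive d2/cryptate immunoassay, 1 h incubation.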

[18] = qHTS assay to identify small molecule phospholipidosis (PLD) inducers (AID 1259344; active means well fitted curve in the direction sought with a large enough effect; an effect the other way counts as inactive or inconclusive)
Method in brief: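 Phospholipid accumulation was scored by imaging: fixed, Hoechst-counterstained HepG2 cells stained with LipidTOX Red after 24 h compound exposure at 37 C. Read-outs were pit count and pit intensity per well or per cell, with amiodarone and DMSO controls.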

[19] = molecular target: Estrogen receptor (Homo sapiens) (UniProt P03372); assay: qHTS assay to identify small molecule agonists of the estrogen receptor alpha (ER-alpha) signaling pathway in the presence of an antagonist (AID 1259383; calls by dose curve; further: top concentration of the series differs between compounds; nearly all actives have a fitted effect of over 15% in size)
Method in brief: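 Readout was ERE-driven luciferase luminescence in VM7Luc4E2 cells, which express full-length ER-alpha endogenously. Compounds were tested at 15 concentrations for 22hr alongside 10.0nM ICI-182,780 (final concentration).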

[20] = molecular target: Estrogen receptor beta (Homo sapiens) (UniProt Q92731); assay: qHTS assay to identify small molecule antagonists of the estrogen receptor beta (ER-beta) signaling pathway (AID 1259378; active means well fitted inhibition curve with a large enough effect in the signal ratio in the repeat runs, not every such curve was filed as active; the % refers to the signal ratio)
Method in brief: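 Antagonist mode: compounds added to beta-lactamase reporter HEK293T ER-beta-UAS cells stimulated with E2 (1nM final), 16 hr at 37C. LiveBLAzer B/G FRET substrate, 2 hours room temperature, fluorescence read-out.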

Chain of Thyrotropin receptor (Homo sapiens) (P16473 whole entry, looked up): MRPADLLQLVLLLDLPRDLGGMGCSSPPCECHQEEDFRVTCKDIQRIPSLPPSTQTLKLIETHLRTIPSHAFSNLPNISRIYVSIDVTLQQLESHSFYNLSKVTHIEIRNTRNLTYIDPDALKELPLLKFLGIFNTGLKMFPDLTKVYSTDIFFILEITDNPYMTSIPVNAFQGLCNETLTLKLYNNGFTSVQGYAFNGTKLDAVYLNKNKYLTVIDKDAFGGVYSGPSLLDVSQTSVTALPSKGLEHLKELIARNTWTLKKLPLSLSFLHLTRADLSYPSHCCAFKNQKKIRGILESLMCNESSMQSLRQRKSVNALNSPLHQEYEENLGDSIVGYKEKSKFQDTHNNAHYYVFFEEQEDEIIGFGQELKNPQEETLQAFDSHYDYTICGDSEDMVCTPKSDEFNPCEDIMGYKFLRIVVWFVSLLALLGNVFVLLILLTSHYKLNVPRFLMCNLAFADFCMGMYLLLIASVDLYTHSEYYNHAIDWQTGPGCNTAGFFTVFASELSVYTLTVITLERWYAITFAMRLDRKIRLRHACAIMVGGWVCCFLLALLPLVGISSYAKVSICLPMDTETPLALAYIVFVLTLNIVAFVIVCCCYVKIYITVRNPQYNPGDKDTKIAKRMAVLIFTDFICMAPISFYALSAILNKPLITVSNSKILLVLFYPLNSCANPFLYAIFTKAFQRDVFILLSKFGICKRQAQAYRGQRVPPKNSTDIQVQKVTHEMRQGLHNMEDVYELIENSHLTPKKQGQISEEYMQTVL
Chain of Estrogen receptor beta (Homo sapiens) (Q92731 whole entry, looked up): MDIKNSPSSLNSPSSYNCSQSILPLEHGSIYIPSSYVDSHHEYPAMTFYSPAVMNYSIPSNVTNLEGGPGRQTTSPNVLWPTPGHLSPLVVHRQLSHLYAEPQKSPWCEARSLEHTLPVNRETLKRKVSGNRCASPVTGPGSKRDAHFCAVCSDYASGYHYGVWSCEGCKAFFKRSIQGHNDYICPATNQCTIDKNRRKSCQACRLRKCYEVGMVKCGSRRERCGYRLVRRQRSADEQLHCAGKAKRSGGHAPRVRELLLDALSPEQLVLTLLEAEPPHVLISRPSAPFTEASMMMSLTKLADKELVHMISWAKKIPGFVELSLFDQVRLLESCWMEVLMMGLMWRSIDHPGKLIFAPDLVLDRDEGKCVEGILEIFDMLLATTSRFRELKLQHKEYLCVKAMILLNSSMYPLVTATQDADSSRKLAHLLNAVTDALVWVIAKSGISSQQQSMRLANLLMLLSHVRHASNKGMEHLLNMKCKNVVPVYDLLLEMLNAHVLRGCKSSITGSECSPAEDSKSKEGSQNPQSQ
Chain of Androgen receptor (Homo sapiens) (P10275 whole entry, looked up): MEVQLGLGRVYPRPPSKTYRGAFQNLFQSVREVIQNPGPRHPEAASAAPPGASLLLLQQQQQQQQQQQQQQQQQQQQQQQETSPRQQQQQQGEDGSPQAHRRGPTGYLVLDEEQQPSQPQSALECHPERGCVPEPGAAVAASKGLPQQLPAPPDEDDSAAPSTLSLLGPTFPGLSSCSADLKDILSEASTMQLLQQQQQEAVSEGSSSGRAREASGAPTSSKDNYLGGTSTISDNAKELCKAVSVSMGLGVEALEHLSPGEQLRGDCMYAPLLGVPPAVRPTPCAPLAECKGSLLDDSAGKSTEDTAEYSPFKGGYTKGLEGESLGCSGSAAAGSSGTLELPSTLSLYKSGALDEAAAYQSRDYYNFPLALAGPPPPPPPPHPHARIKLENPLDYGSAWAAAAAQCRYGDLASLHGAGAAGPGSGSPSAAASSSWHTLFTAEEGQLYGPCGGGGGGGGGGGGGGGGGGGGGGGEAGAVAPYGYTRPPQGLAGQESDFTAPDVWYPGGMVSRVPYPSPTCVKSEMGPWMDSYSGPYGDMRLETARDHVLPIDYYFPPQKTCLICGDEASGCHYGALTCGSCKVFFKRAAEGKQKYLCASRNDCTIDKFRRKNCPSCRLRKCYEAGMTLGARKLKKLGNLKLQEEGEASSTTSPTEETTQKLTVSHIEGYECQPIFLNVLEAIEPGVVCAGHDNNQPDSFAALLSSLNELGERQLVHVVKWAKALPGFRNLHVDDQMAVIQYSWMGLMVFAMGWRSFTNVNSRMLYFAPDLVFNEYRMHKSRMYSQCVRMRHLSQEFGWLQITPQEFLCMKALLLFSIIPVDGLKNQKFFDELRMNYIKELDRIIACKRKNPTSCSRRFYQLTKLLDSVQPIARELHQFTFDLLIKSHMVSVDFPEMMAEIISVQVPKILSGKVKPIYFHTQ
Chain of Estrogen receptor (Homo sapiens) (P03372 whole entry, looked up): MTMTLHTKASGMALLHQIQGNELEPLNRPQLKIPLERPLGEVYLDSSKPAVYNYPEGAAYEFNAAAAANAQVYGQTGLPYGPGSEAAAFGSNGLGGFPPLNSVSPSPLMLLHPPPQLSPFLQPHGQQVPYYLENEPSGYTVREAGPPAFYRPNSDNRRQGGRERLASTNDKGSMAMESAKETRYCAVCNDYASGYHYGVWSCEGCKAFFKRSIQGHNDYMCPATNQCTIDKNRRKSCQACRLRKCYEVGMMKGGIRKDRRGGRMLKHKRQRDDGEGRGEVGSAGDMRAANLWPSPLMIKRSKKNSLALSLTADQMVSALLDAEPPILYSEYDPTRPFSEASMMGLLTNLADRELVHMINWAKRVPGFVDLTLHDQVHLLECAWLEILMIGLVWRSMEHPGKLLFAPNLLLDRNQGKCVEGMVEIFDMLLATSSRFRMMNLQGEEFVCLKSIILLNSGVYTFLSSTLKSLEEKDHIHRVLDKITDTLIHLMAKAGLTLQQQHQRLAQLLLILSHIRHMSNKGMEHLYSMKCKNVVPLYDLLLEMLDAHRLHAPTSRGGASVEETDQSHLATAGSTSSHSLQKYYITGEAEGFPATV

With `CC(=O)OCC=C(C)C` the Potency [1] was “inactive”, the Potency [2] was “inactive” and the Potency [3] was “inactive”. For the same molecule, the Potency [4] was “inactive”, the Potency [5] was “inactive” and the Potency [6] was “inactive”. The Potency [7] was “inactive”, the Potency [8] was “inactive” and the Potency [9] was “inactive”. For the same molecule, the Potency [10] was “inactive”, the Potency [11] was “inactive” and the outcome [12] was “inactive”. The Potency [13] was “inactive”, the Potency [14] was “inactive” and the Potency [15] was “inactive”.

With `OC[C@H]1O[C@H](O[C@H]2O[C@H](CO)[C@@H](O)[C@H](O)[C@H]2O)[C@H](O)[C@@H](O)[C@@H]1O` the Potency [1] was “inactive”, the Potency [2] was “inactive” and the Potency [4] was “inactive”. For the same molecule, the Potency [5] was “inactive”, the Potency [6] was “inactive” and the Potency [7] was “inactive”. For the same molecule, the Potency [8] was “inactive”, the Potency [9] was “inactive” and the Potency [11] was “inactive”. For the same molecule, the Potency [16] was “inactive”, the outcome [12] was “inactive” and the Potency [13] was “inactive”. The outcome [17] was “inactive”, the Potency [14] was “inactive” and the Potency [15] was “inactive”.

With `Cc1c2ccccc2c(C)c2c1ccc1ccccc12` the Potency [1] was “inactive and 61.1 µM (active)”, the Potency [2] was 48.1 µM (active) and 27.3 µM (active) and the Potency [3] was “inactive and 4.33 µM (active)”. For the same molecule, the Potency [4] was “inactive”, the Potency [5] was “inactive” and the Potency [6] was “inactive and 68.6 µM (active)”. For the same molecule, the Potency [7] was “inactive and 61.1 µM (active)”, the Potency [8] was “inactive” and the Potency [11] was 53.9 µM (active) and 61.1 µM (active). The outcome [12] was “inactive”, the Potency [13] was 24.3 µM (active) and the outcome [17] was “inactive”. The Potency [14] was “inactive” and the Potency [15] was “inactive”.

With `CC(C)Cn1cnc2c(N)nc3ccccc3c21` the viability change, negative = cytotoxic [1] was -4.33% [at 19 µM] (inactive), the activity change, negative = inhibition [3] was -22.8% [at 19 µM] (inactive) and the Potency [18] was “inactive”. For the same molecule, the activity change, negative = inhibition [4] was -5.48% [at 19 µM] (inactive), the activity change, negative = cytotoxicity [5] was 0.199% [at 19 µM] (inactive) and the viability change, negative = cytotoxic [6] was 8.98% [at 19 µM] (inactive). The viability change, negative = cytotoxic [7] was 4.21% [at 19 µM] (inactive), the activity change [8] was 3.39% [at 18.9 µM, stronger effect = higher value] (inactive) and the activation [10] was 4.64% [at 19 µM] (inactive). For the same molecule, the activity change, negative = cytotoxicity [11] was -7.59% [at 19 µM] (inactive), the activity change, negative = cytotoxicity [16] was 0.961% [at 19 µM] (inactive) and the activation [12] was -5.94% [at 19 µM] (inactive). The activity change, negative = cytotoxicity [13] was -2.67% [at 19 µM] (inactive), the cAMP activity change [17] was -0.409% [at 18.9 µM] (inactive) and the activity change, negative = inhibition [14] was 2.37% [at 19 µM] (inactive). The activity change, negative = cytotoxicity [15] was -6.27% [at 19 µM] (inactive).

With `CCCCC/C=C\C/C=C\CCCCCCCC(=O)O` the Potency [1] was “inactive”, the Potency [3] was “inactive” and the Potency [18] was “inactive”. The Potency [4] was “inactive”, the Potency [5] was “inactive” and the Potency [7] was “inactive”. For the same molecule, the Potency [8] was “inactive”, the Potency [11] was “inactive” and the Potency [16] was 43.3 µM (active). For the same molecule, the Potency [19] was “inactive”, the outcome [17] was “inactive” and the Potency [14] was “inactive”. For the same molecule, the Potency [15] was “inactive”.

With `CCCCCCCCCCCCCC[N+](C)(C)C` the Potency [1] was 23.5 µM (active), the Potency [3] was 2.96 µM (active) and 3.85 µM (active) and 26.6 µM (active) and the Potency [18] was “inactive”. For the same molecule, the Potency [4] was “inactive”, the Potency [5] was “inactive” and the Potency [6] was 21 µM (active) and 27.3 µM (active) and inactive. For the same molecule, the Potency [7] was “inactive”, the Potency [8] was “inactive” and the Potency [9] was 27.3 µM (active) and 531 nM (active). The Potency [11] was 33.2 µM (active) and 24.3 µM (active) and 10.6 µM (active), the Potency [16] was 26.4 µM (active) and 27.3 µM (active) and the Potency [13] was 26.4 µM (active) and 30.6 µM (active) and 33.5 µM (active). The Potency [19] was “inactive” and the Potency [15] was “inactive”.

In the case of `CC(=O)Oc1cc2c(s1)CCN(C(C(=O)C1CC1)c1ccccc1F)C2` (configuration not stated), the Potency [1] is reported as “inactive”, the Potency [3] is reported as “inactive” and the Potency [18] is reported as “inactive”. For the same molecule, the Potency [4] was “inactive”, the Potency [5] was “inactive” and the Potency [6] was “inactive”. For the same molecule, the Potency [7] was “inactive”, the Potency [8] was “inactive” and the Potency [10] was “inactive”. For the same molecule, the Potency [20] was “inactive”, the Potency [11] was “inactive” and the Potency [16] was “inactive”. For the same molecule, the Potency [13] was “inactive”, the Potency [19] was “inactive” and the Potency [14] was “inactive”.

With `Cc1cccc(C(=O)O)c1O` the Potency [1] was “inactive”, the Potency [3] was “inactive” and the Potency [18] was “inactive”. The Potency [4] was “inactive”, the Potency [5] was “inactive” and the Potency [6] was “inactive”. For the same molecule, the Potency [7] was “inactive”, the Potency [8] was “inactive” and the Potency [9] was “inactive”. The Potency [11] was “inactive”, the Potency [16] was “inactive” and the Potency [13] was “inactive”. For the same molecule, the outcome [17] was “inactive”, the Potency [14] was “inactive” and the Potency [15] was “inactive”.

From PubChem BioAssay (Tox21)
